The values below come from PubChem BioAssay.

Assay [1] can be described thus: A549 cell viability effects, profiling panel, calcein-AM fluorescence, 48 h, basal (AID 1162). Particulars: higher = more signal.
Assay [2] can be described thus: adipocyte viability effects, profiling panel, cell-based, 3T3-L1 adipocytes, calcein-AM fluorescence, 48 h, basal (AID 1163). Particulars: 3T3-L1 adipocytes viability, higher = more signal.
The nature of assay [3]: HepG2 cell viability effects, profiling panel, calcein-AM fluorescence, 48 h, basal (AID 1164). Particulars: higher = more signal.
Assay [4] can be described thus: MM1S cell viability effects, profiling panel, calcein-AM fluorescence, 48 h, basal (AID 1165).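 Also: viability of MM1S multiple myeloma cells under basal unstimulated conditions.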 Conditions: higher = more signal.
The nature of assay [5]: basal RPMI8226 viability, no added stimulus, profiling panel, cell-based, calcein-AM fluorescence, 48 h, PK04 Diversity Set (AID 1166).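 Also: cells grown under basal conditions without added stimulus.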 Conditions: RPMI8226 myeloma viability, higher = more signal.
Assay [6] is described as follows: basal HepG2 mitochondrial membrane potential changes, profiling panel, cell-based, JC-1 fluorescence, 24 h, 100 nL compound (AID 1167). Particulars: higher = more signal.
The nature of assay [7]: basal 3T3-L1 adipocyte mitochondrial potential changes, profiling panel, cell-based, JC-1 fluorescence, 3T3-L1 adipocytes, 24 h, 100 nL compound (AID 1168). Conditions: JC-1 mitochondrial fluorescence, higher = more signal, called active from +8 up or from −8 down.
Assay [8] in a line: basal RPMI8226 mitochondrial membrane potential changes, profiling panel, cell-based, JC-1 fluorescence, 24 h, 100 nL compound (AID 1169). Conditions: RPMI8226 myeloma, JC-1 mitochondrial potential fluorescence, higher = more signal.
Assay [9] is described as follows: basal MM1S mitochondrial membrane potential changes, profiling panel, cell-based, JC-1 fluorescence, 24 h, 100 nL compound (AID 1170). Conditions: higher = more signal.
Assay [10] is described as follows: A549 lung cancer cell viability effects, profiling panel, resazurin fluorescence, 24 h, PK04 Diversity Set (AID 1171). Particulars: higher = more signal, called active from +8 up or from −8 down.

The source made the active and inactive calls.
Also: test concentration not given here.

Consider `CC(C)[Si](C#CCCCC#N)(O[C@H](c1ccccc1)c1cn(Cc2cccc(Cl)c2)nn1)C(C)C`, for which the z-score in assay [1] is -1.13; in assay [2], -0.75; in assay [3], -0.626; in [4], -0.883; in [5], -4.19; in [6], 6.65. The z-score is -0.108 (inactive) in assay [7], -0.882 in assay [8], -1.56 in assay [9] and 0.268 (inactive) in [10].
Turning to `O=C1OCCC=C[C@H]2OC34C=CCN(CCN5CCOCC5)C(=O)[C@H]3N(CCCCCO)C(=O)[C@@H]4C12` (stereo not given in full), the z-score was 0.478 in assay [1]; 0.0858 in [2]; 1.02 in assay [3]; -0.0119 in [4]; 0.218 in [5]; 0.575 in assay [6]. The z-score in assay [7] is 0.172 (inactive); in assay [8], -0.152; in assay [9], -0.355; in assay [10], 0.203 (inactive).
On to `C=CC[C@@]1(C(=O)N2CCCCC2)N=C(c2ccc(OCCCO)cc2)O[C@@H]1c1ccccc1N=[N+]=[N-]`, for which the z-score was -0.637 in assay [1]; 2.03 in assay [2]; -0.441 in assay [3]; -1.23 in assay [4]; -2.71 in [5]; 1.02 in assay [6]. The z-score was 1.21 (inactive) in assay [7], -0.982 in assay [8], -1.66 in [9] and -1.5 (inactive) in assay [10].
In the case of `COCCCNC(=O)[C@@]1(Cc2ccccc2CN=[N+]=[N-])N=C(c2ccc(OCCCO)cc2)O[C@H]1c1ccccc1CN=[N+]=[N-]`, the z-score in assay [1] was -0.768; in assay [2] it was 1.56; in assay [3], -0.983; in assay [4] it was -2.88; in assay [5], -3.94; in assay [6], 1.57. The z-score in assay [7] was 2.31 (inactive); in assay [8], -1.2; in assay [9], -2.64; in [10], -1.2 (inactive).
For `CCCCC(=C=CC[C@@H](O)c1ccc(CO)o1)CCO`, the z-score in [1] is 1.48; in [2], -0.186; in [3] it was 0.376; in assay [4] it was -0.277; in assay [5] it was 0.275; in assay [6], 0.761. In addition, the z-score in assay [7] is 0.618 (inactive); in assay [8], 0.0267; in assay [9] it was 0.321; in assay [10], 1.28 (inactive).
As to `COC(=O)c1c(CC[C@@H](CO)NC(=O)N[C@@H](Cc2ccccc2)Cn2cc(-c3ccccn3)nn2)oc(C(=O)N2CCOCC2)c1C(=O)OC`, the z-score in [1] was 0.122; in assay [2], 0.17; in assay [3] it was -1.31; in assay [4], 0.527; in [5], 0.642; in assay [6] it was -0.105. For the same compound, the z-score in assay [7] is 0.0526 (inactive); in assay [8], -0.652; in assay [9] it was -0.0834; in [10] it was 0.765 (inactive).
As for `Cc1ccc([C@H]2C(C(=O)O)=CCN2S(=O)(=O)c2ccc(C)cc2)cc1`, the z-score in [1] was -0.261; in [2] it was -0.456; in assay [3], -0.577; in assay [4] it was -0.458; in assay [5], -0.922; in [6], -1.39. For the same compound, the z-score is -0.521 (inactive) in assay [7], 0.284 in assay [8], -0.0534 in assay [9] and -0.29 (inactive) in [10].
Regarding `O[C@@H](Cc1ccccc1)[C@@H](/C=C/C1CC1)NCc1cccc(Cl)c1`, the z-score in assay [1] is 0.399; in [2], -0.15; in [3], -1.39; in assay [4] it was -3.35; in assay [5] it was -2.71; in assay [6], -0.626. Also, the z-score was 0.713 (inactive) in assay [7], -1.01 in assay [8], -1.7 in assay [9] and -0.707 (inactive) in assay [10].
Take `O=C1NC(=O)C2C1C=CC(C(O)c1ccc(I)cc1)N2Nc1ccc(Cl)cc1Cl` (stereo not given): the z-score is -0.519 in assay [1]; 0.53 in assay [2]; -0.363 in assay [3]; -3.83 in assay [4]; -4.06 in assay [5]; -2.51 in assay [6]. For the same compound, the z-score is -1.25 (inactive) in [7], -0.984 in [8], -1.09 in assay [9] and -1.59 (inactive) in assay [10].
Consider `O=C1O[C@H](c2ccccc2)[C@H](c2ccccc2)N2[C@H]1[C@@H](C(=O)NC[C@H](O)c1ccccc1)[C@]1(C(=O)Nc3ccc(C#CC4=CCCCC4)cc31)[C@H]2c1ccccc1OCCO`, for which the z-score is -2.45 in [1]; -0.406 in assay [2]; -3.88 in [3]; -3.28 in assay [4]; -4.23 in assay [5]; -2.22 in assay [6]. Besides, the z-score in assay [7] is 1.26 (inactive); in [8], -1.09; in assay [9] it was -1.79; in assay [10], -3.3 (inactive).
With `O=C1OCCC/C=C\[C@H]2OC34C=CCN(c5ccc6ccccc6c5)C(=O)[C@H]3N(CCCCCO)C(=O)[C@@H]4C12` (stereo not given in full), the z-score in assay [1] is 0.0648; in [2], 0.456; in assay [3], 0.513; in assay [4], 0.0795; in assay [5], -0.681; in assay [6] it was 0.337. Also, the z-score in assay [7] was -0.318 (inactive); in assay [8], 0.873; in assay [9] it was -0.505; in assay [10], 0.123 (inactive).
With `[N-]=[N+]=NCc1ccccc1[C@H]1OC(c2ccc(OCCCO)cc2)=N[C@@]1(Cc1ccccc1)C(=O)N1CCCCC1`, the z-score is 0.562 in [1]; -0.359 in [2]; 0.505 in assay [3]; -0.085 in assay [4]; -0.909 in [5]; 0.732 in assay [6]. The z-score in [7] is -0.677 (inactive); in assay [8] it was -0.931; in assay [9] it was -0.854; in assay [10] it was 0.151 (inactive).
`O=C1C2C=CC(C(O)C=Cc3ccc([N+](=O)[O-])cc3)N(Nc3ccccc3F)C2C(=O)N1c1ccccc1` (stereo not given): the z-score was -0.212 in [1]; -0.846 in assay [2]; -0.0729 in assay [3]; -1.45 in [4]; -0.343 in assay [5]; -1.33 in assay [6]. The z-score in assay [7] is -1.55 (inactive); in [8] it was -0.22; in assay [9] it was -1.54; in assay [10], 0.0067 (inactive).
As for `COCC(=C=CC[C@H](O)c1cccc(OCCO)c1)C[C@H](O)c1cc(Cl)cc(Cl)c1O`, the z-score is 0.593 in [1]; -0.317 in assay [2]; 0.956 in assay [3]; -0.967 in [4]; -0.193 in [5]; 0.277 in [6]. The z-score in assay [7] is 0.86 (inactive); in assay [8], 0.262; in assay [9], -0.931; in assay [10], 0.627 (inactive).
